These results are taken from the supplement of paper PMC10515830.

Holding throughout (conditions): 10 µM; exposure time 6 h
In assay [1] the test system is Danio rerio larvae (5 dpf). Briefly: difference in excitability vs DMSO (percentage points); higher = more excitable than DMSO. In a few lines:
(§1)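 Library compounds were tested at 10 µM final in 100 µL egg water on wild-type 5 dpf zebrafish larvae in 96-well plates for 6 h, with 48 larvae per compound. After 3 h, plates at 28.5 ℃ were imaged every 6 s during a 3-h run of moving lines and 100 ms, 400Hz tones. Behaviours were quantified by Z-LaP Tracker and reported as the compound mean less the vehicle control mean, in percentage points.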

In assay [2] the test system is Danio rerio larvae (5 dpf). Briefly: difference in startle response vs DMSO (percentage points); higher = stronger startle than DMSO. Put shortly: as §1
Assay [3] deals with Danio rerio larvae (5 dpf). Briefly: difference in activity during first hour vs DMSO (percentage points); higher = more activity than DMSO. In a few lines: as §1
Assay [4] has as its system Danio rerio larvae (5 dpf). Briefly: difference in habituation to acoustic stimuli vs DMSO (percentage points); higher = more habituation than DMSO. In a few lines:
as §1

In assay [5] the test system is Danio rerio larvae (5 dpf). Briefly: difference in combined optomotor response to red, green and blue moving lines vs DMSO (percentage points); higher = stronger optomotor response than DMSO. In a few lines:
as §1

Where a name gives a salt, the structure may show the parent alone.

For `COc1cc2nc(N3CCN(C(=O)C4CCCO4)CC3)nc(N)c2cc1OC` (stereo not given) [Terazosin (hydrochloride)], the difference in excitability in assay [1] was 18.5. In assay [2], the “difference in startle response” value was found to be 10.8. Also, the “difference in activity during first hour” value in assay [3] is -10.2. The “difference in habituation to acoustic stimuli” value (“difference in habituation” for short) in assay [4] is 1.1. In addition, the difference in assay [5] came out at 13.9.

Turning to `CNC(=O)c1ccccc1Sc1ccc2c(/C=C/c3ccccn3)n[nH]c2c1` [Axitinib], the difference in excitability in assay [1] came to 4.07. Further, the “difference in startle response” value in assay [2] amounted to 1.36. Also, the “difference in activity during first hour” value in assay [3] was -1.06. In addition, in assay [4], the “difference in habituation” value was -0.505. Besides, in assay [5], the difference turned out to be 6.84.

In assay [1], `CCCCC[C@H](O)/C=C/[C@@H]1[C@H]2C/C(=C/CCCC(=O)O)O[C@H]2C[C@H]1O` [Prostaglandin I2 (sodium salt)] displayed a difference in excitability of 0.101. Moreover, in assay [2], the “difference in startle response” value amounted to 3.79. The “difference in activity during first hour” value in assay [3] worked out at 11.9. Further, in assay [4], the “difference in habituation” value stood at 1.5. Besides, the difference in assay [5] came to 4.02.

In turn, `O=P(O)(O)C(O)(Cc1cccnc1)P(=O)(O)O` [Risedronate (sodium salt)] returned a difference in excitability in assay [1] of 3.7. Also, the “difference in startle response” value in assay [2] is 4.04. In assay [3], the “difference in activity during first hour” value was determined as 24.7. Moreover, in assay [4], the “difference in habituation” value is -2.36. In assay [5], the difference is 9.6.

`OCCN(CCO)c1nc(N2CCCCC2)c2nc(N(CCO)CCO)nc(N3CCCCC3)c2n1` [Dipyridamole] returned a difference in excitability in assay [1] of 1.25. The “difference in startle response” value in assay [2] is 3.31. Further, in assay [3], the “difference in activity during first hour” value came to 10.2. In assay [4], the “difference in habituation” value is -3.82. Moreover, the difference in assay [5] was 6.89.

In turn, `CCCCC[C@H](O)/C=C/[C@H]1[C@H](O)CC(=O)[C@@H]1C/C=C\CCCC(=O)O` [Prostaglandin E2] yielded a difference in excitability in assay [1] of 16.7. Besides, the “difference in startle response” value in assay [2] was -5.41. In assay [3], the “difference in activity during first hour” value stood at 2.46. Besides, the “difference in habituation” value in assay [4] is 4.14. Moreover, the difference in assay [5] came out at 5.15.

For `C=CC[C@@H]1/C=C(\C)C[C@H](C)C[C@H](OC)[C@H]2O[C@@](O)(C(=O)C(=O)N3CCCC[C@H]3C(=O)O[C@H](/C(C)=C/[C@@H]3CC[C@@H](O)[C@H](OC)C3)[C@H](C)[C@@H](O)CC1=O)[C@H](C)C[C@@H]2OC`, the difference in excitability in assay [1] stood at 27. For the same molecule, in assay [2], the “difference in startle response” value is -6.28. Moreover, the “difference in activity during first hour” value in assay [3] turned out to be 5.28. In addition, the “difference in habituation” value in assay [4] was -10.2. Besides, the difference in assay [5] is -13.7.

In assay [1], `O=c1[nH]cc(F)c(=O)[nH]1` [5-Fluorouracil] gave a difference in excitability of 4.49. In addition, the “difference in startle response” value in assay [2] was -1.7. Besides, the “difference in activity during first hour” value in assay [3] is -1.12. Further, the “difference in habituation” value in assay [4] worked out at 0.939. Further, the difference in assay [5] stood at 0.269.

Turning to `CC(=O)Nc1ccc(O)cc1` [Acetaminophen], the difference in excitability in assay [1] is -1.23. Besides, the “difference in startle response” value in assay [2] is -0.558. For the same molecule, the “difference in activity during first hour” value in assay [3] is -0.87. Moreover, the “difference in habituation” value in assay [4] is -5.65. Moreover, in assay [5], the difference is -2.34.

`NC(N)=Nc1nc(CSCC/C(N)=N/S(N)(=O)=O)cs1` [Famotidine] showed a difference in excitability in assay [1] of -2.4. Besides, the “difference in startle response” value in assay [2] was -1.19. For the same molecule, in assay [3], the “difference in activity during first hour” value is -7.05. Further, the “difference in habituation” value in assay [4] turned out to be 6.6. Also, the difference in assay [5] was -3.11.

The molecule `CN(C)CC/C=C1/c2ccccc2COc2ccc(CC(=O)O)cc21` [Olopatadine (hydrochloride)] gave a difference in excitability in assay [1] of 2.11. The “difference in startle response” value in assay [2] is -1.34. Moreover, the “difference in activity during first hour” value in assay [3] was -6.94. Further, the “difference in habituation” value in assay [4] worked out at 3.84. In addition, the difference in assay [5] is 2.97.

On to `CC1(C)O[C@@H]2C[C@H]3[C@@H]4C[C@H](F)C5=CC(=O)CC[C@]5(C)[C@H]4[C@@H](O)C[C@]3(C)[C@]2(C(=O)CO)O1` [Flurandrenolide], for which, in assay [1], the difference in excitability was found to be 7.97. The “difference in startle response” value in assay [2] was 0.156. Besides, the “difference in activity during first hour” value in assay [3] came to 1.93. Also, the “difference in habituation” value in assay [4] came out at 0.924. In addition, the difference in assay [5] worked out at 5.73.

In turn, `NC(=O)N1c2ccccc2C=Cc2ccccc21` [Carbamazepine] displayed a difference in excitability in assay [1] of -5.41. In addition, the “difference in startle response” value in assay [2] is 5.12. The “difference in activity during first hour” value in assay [3] was -2.57. The “difference in habituation” value in assay [4] worked out at 0.458. Besides, the difference in assay [5] is 11.2.

As for `CCN(CC)C(=S)SSC(=S)N(CC)CC` [Disulfiram], the difference in excitability in assay [1] is 12.2. Moreover, in assay [2], the “difference in startle response” value was -15.9. The “difference in activity during first hour” value in assay [3] came to 38.4. Besides, the “difference in habituation” value in assay [4] was -13. For the same molecule, the difference in assay [5] is -9.71.

`CC#C[C@]1(O)CC[C@H]2[C@@H]3CCC4=CC(=O)CCC4=C3[C@@H](c3ccc(N(C)C)cc3)C[C@@]21C` [Mifepristone]: the difference in excitability in assay [1] stood at 10.2. Also, in assay [2], the “difference in startle response” value is -2.97. Besides, in assay [3], the “difference in activity during first hour” value was -9.36. For the same molecule, the “difference in habituation” value in assay [4] was 0.759. Besides, the difference in assay [5] amounted to 4.72.

In assay [1], `Nc1ccc(S(=O)(=O)Nc2ncccn2)cc1` [Sulfadiazine] yielded a difference in excitability of 11.9. In addition, the “difference in startle response” value in assay [2] was 4.72. In addition, the “difference in activity during first hour” value in assay [3] was determined as 7.75. In assay [4], the “difference in habituation” value came out at 1.42. Also, the difference in assay [5] was -1.28.

Molecule `N[C@@H](CC(=O)N1CCn2c(nnc2C(F)(F)F)C1)Cc1cc(F)c(F)cc1F` [(-)-Sitagliptin (phosphate)] gave a difference in excitability in assay [1] of 10.7. Moreover, the “difference in startle response” value in assay [2] was -0.289. For the same molecule, the “difference in activity during first hour” value in assay [3] is -10.7. In assay [4], the “difference in habituation” value was -3.48. Also, the difference in assay [5] is -5.35.

`COc1cc2nc(N3CCN(C(=O)c4ccco4)CC3)nc(N)c2cc1OC` [Prazosin (hydrochloride)]: the difference in excitability in assay [1] is 20.4. In assay [2], the “difference in startle response” value is 2.07. Moreover, the “difference in activity during first hour” value in assay [3] amounted to 11.2. Also, the “difference in habituation” value in assay [4] was -7.66. In addition, in assay [5], the difference came out at 6.47.

Regarding `C[C@H]1c2cccc(O)c2C(=O)C2=C(O)[C@]3(O)C(=O)C(C(N)=O)=C(O)[C@@H](N(C)C)[C@@H]3[C@@H](O)[C@@H]21` [Doxycycline (hyclate)], the difference in excitability in assay [1] stood at 12.8. In addition, the “difference in startle response” value in assay [2] came out at 3.11. In assay [3], the “difference in activity during first hour” value was found to be 5.72. Besides, the “difference in habituation” value in assay [4] was determined as 7.01. In assay [5], the difference is -0.304.

Regarding `C[C@]12C=CC(=O)C=C1CC[C@@H]1[C@@H]2[C@@H](O)C[C@@]2(C)[C@H]1CC[C@]2(O)C(=O)CO` [Prednisolone], in assay [1], the difference in excitability stood at 1.41. Further, the “difference in startle response” value in assay [2] was found to be 3.42. Besides, in assay [3], the “difference in activity during first hour” value was found to be 13.7. In assay [4], the “difference in habituation” value came out at 0.15. Further, the difference in assay [5] amounted to 7.45.

As to `Cc1cnc(NC(=O)C2=C(O)c3ccccc3S(=O)(=O)N2C)s1` [Meloxicam], the difference in excitability in assay [1] was determined as 5.53. Moreover, in assay [2], the “difference in startle response” value came out at 6.51. Also, the “difference in activity during first hour” value in assay [3] was -3.33. Further, the “difference in habituation” value in assay [4] came out at 3.11. In assay [5], the difference was 4.63.

In turn, `CC/C(=C(\c1ccccc1)c1ccc(OCCN(C)C)cc1)c1ccccc1` [Tamoxifen (citrate)] showed a difference in excitability in assay [1] of -1.02. For the same molecule, in assay [2], the “difference in startle response” value was -2.65. In addition, in assay [3], the “difference in activity during first hour” value was determined as 14.8. Besides, the “difference in habituation” value in assay [4] is -2.18. The difference in assay [5] was -15.8.
